# Results from PubChem BioAssay (EPA / NIEHS).
# Where “and” joins values, the source holds several entries; their conditions need not be identical. Equal entries are not always repeated. Calls of active or inactive are those of the source. Rule for the calls: active = hit-call score of the fitted dose curve at least 0.9, where 1 is the maximum; inactive = score below 0.9.
# Read-out: Macrophage colony-stimulating factor (MCSF), CSF1 (gene 1435)
# Experiment: BSK_hDFCGF_MCSF: BioMAP Diversity Plus: hDFCGF Assay for Macrophage colony-stimulating factor (MCSF) Biomarker Activity (AID 2283060)
# Conditions: primary human foreskin fibroblasts; actives raise or lower the signal
# Description: BSK_hDFCGF is a cell-based, multiplexed-readout assay that uses foreskin fibroblast, a human skin primary cell, with measurements taken at 24 hours after chemical dosing in a 96-well plate.BSK_hDFCGF_MCSF is an assay component measured in the BSK_hDFCGF assay. It measures M-CSF antibody related to regulation of gene expression using ELISA technology.Data from the assay component BSK_hDFCGF_MCSF was analyzed into 1 assay endpoint. This assay endpoint, BSK_hDFCGF_MCSF, was analyzed with bidirectional fitting relative to DMSO as the negative control and baseline of activity. Using a type of binding reporter, gain or loss-of-signal activity can be used to understand changes in the signaling as they relate to the gene CSF1. Furthermore, this assay endpoint can be referred to as a primary readout, because this assay has produced multiple assay endpoints where this one serves a signaling function. To generalize the intended target to other relatable targets, this assay endpoint is annotated to the cytokine intended target family, where the subfamily is colony stimulating factor.
# The levels of cell surface (or secreted, indicated by the prefix "s") biomarker endpoints were measured by ELISA. Overt cytotoxicity to cells in confluent adherent cultures (all systems other than the BT system) was assessed by measuring total protein levels using sulforhodamine B (SRB) staining in parallel cultures at the time of biomarker measurements, indicated as SRB endpoints. For proliferation assays for adherent cell types, individual cell types are cultured at sub-confluence and relative cell numbers quantified by SRB staining at time points optimized for each system (48 h: 3C and CASM3C systems; 72 h: BT and HDF3CGF systems; 96 h: SAg system). SRB was performed by staining cells with 0.1% SRB after fixation with 10% TCA and reading wells at 560 nm.Viability and proliferation of PBMC (T cells) was quantified by Alamar Blue reduction for the SAg and BT systems. For PBMC viability (referred to as PBMC Cytotoxicity within the assay endpoint names), cells were plated (75,000/well in a 96-well plate) and then chemical samples added for 1 h before addition of activators, SEB and TSST-1 (20 ng/mL final concentration each). Cells were incubated for 90 h. Then, Alamar Blue (20 uL/well) (Invitrogen, Cat DAL1100) was added for 6 h, and the plates were read with a fluorescence microplate reader at 546/580 nm (excitation/emission). For PBMC proliferation, cells were plated and activated as above but incubated for only 16 h prior to addition of Alamar Blue. Plates were read after 6 h.
SMILES,outcome,AC50
CCCCC1C(=O)N(c2ccccc2)N(c2ccccc2)C1=O,inactive,
O=C(O)C(F)(F)C(F)(F)C(F)(F)C(F)(F)C(=O)O,inactive,
C=CC(=O)OCCCCCCCC(C)C,,20 µM (active)
CC=C(C)C(C)=O,inactive,
C=CC(=O)NCOCCCC,inactive,
Oc1c(Cl)cc(Cl)c(Cl)c1Cl,inactive,
C=CC(=O)OCC(C)OCC(C)OCC(C)OC(=O)C=C (stereo not given),,20 µM (active)
CCCCCCOC(=O)CCCCC(=O)OCCCCCC,inactive,
CC1(C)CC(O)CC(C)(C)N1[O],inactive,
Cc1ccc([N+](=O)[O-])cc1N,inactive,
O=C(Oc1ccccc1)c1ccccc1C(=O)Oc1ccccc1,inactive,
COc1ccc(C(=O)/C(Br)=C\C(=O)O)cc1,,15.4 µM (active) and 20 µM (active)
c1ccc2sc(SSN3CCOCC3)nc2c1,,9.39 µM (active)
O=C1CCCCCCCCCCCN1,inactive,
CCCCCCCCCCCC(=O)N(C)CC(=O)O,inactive,
CC/C=C\C/C=C\C/C=C\CCCCCCCC(=O)OC,,8.71 µM (active)
O=C1CCCCCCCCCCC1,inactive,
C=C(C)C(=O)OCCCCCCCCCCCC,inactive,
Cc1c(O)cccc1O,inactive,
CCCCCCCCC(CO)CCCCCC (stereo not given),,4.32 µM (active)

SMILES,outcome,AC50
CCOC(=O)C1=NN(c2ccc(Cl)cc2Cl)C(C)(C(=O)OCC)C1 (stereo not given),inactive,
Fc1ccc(Br)cc1,inactive,
C[N+](C)(C)CCCNS(=O)(=O)C(F)(F)C(F)(F)C(F)(F)C(F)(F)C(F)(F)C(F)(F)C(F)(F)C(F)(F)F,,46.1 µM (active) and 48.7 µM (active)
CCc1cccc(C)c1N(C(=O)CS(=O)(=O)O)C(C)COC (stereo not given),inactive,
CCCCCCCCCCCC(C)=O,inactive,
COC(OC)(C(=O)c1ccccc1)c1ccccc1,inactive,
CC(c1cc(C(C)(C)C)cc(C(C)(C)C)c1O)c1cc(C(C)(C)C)cc(C(C)(C)C)c1O,inactive,
CCNc1nc(NC(C)(C)C)nc(OC)n1,inactive,
CC(C)C(=O)OCCc1ccccc1,inactive,
CCCCCCC=O,inactive,
CCCC(C)C(=O)OCC (stereo not given),inactive,
c1ccc2c(c1)[nH]c1ccccc12,inactive,
Clc1cc(Cl)c(Cl)c(Cl)c1Cl,inactive,
CC(C)[N+](C)(CCOC(=O)C1c2ccccc2Oc2ccccc21)C(C)C,inactive,
CC=C(C)C=CC=C(C)C,,3.97 µM (active)
C=CCCCCCCCCC=O,inactive,
Oc1ccccc1Cc1ccccc1O,inactive,
CCN1CN(CC)CN(CC)C1,inactive,
Oc1ccc(/C=C/c2cc(O)cc(O)c2)cc1,inactive,
Nc1ccc(C(=O)O)cc1,inactive,
